# Compound activity: PubChem, National Center for Advancing Translational Sciences (NCATS)
# RE007 growth inh = less growth of the S. pombe RE007 Vpr strain; S. pombe RE007 Vpr strain, BacTiter-Glo ATP luminescence, 24 h; Potency, µM (highest dose often 92.2 µM), without a hit: top-dose activity change, negative = less growth, actives largely listed as inhibitors; 0.21% of 360,000 active; active = well fitted falling curve with a large enough effect; inconclusive = small, poorly fitted or top-dose-only effect; inactive = no such curve, though single readings can be large or run the other way; note: potency is the fitted concentration of half-maximal effect; % is set by controls: 0 for no effect and ±100 for the full control effect; nearly all actives have a fitted effect of over 50% in size
#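 Fission yeast RE007 carrying one integrated HIV-1 vpr copy, seeded at OD 0.01 in PMG+AL medium with 23 nL pinned compound. Grown 24 h at 30 degrees; viability read by BacTiter-Glo luminescence after 5 min.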
# FBPA Giardia inh = Giardia lamblia aldolase inhibition; purified Giardia FBPA; Potency, µM (doses to about 59.6 µM), for the others: at the top dose activity, negative = inhibition, actives largely listed as inhibitors; 0.71% of 290,000 active; note: potency is the fitted concentration of half-maximal effect; % is set by controls: 0 for no effect and ±100 for the full control effect; nearly all actives have a fitted effect of over 55% in size
# Target sequence (A8B2U2 whole entry, looked up): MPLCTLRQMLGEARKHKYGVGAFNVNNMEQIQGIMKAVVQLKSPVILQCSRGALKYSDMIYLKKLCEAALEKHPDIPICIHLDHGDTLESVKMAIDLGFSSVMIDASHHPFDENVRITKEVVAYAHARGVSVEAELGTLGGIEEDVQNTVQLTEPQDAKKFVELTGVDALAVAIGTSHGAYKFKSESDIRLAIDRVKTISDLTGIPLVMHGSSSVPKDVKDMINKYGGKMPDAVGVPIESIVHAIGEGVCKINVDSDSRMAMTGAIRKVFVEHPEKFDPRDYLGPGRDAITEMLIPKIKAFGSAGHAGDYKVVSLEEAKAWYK
#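 40 nM FBPA preincubated 10 min at RT with compound (up to 57.5 uM final), then substrate plus GAPDH/TPI/NAD/arsenate coupling and diaphorase/resazurin added. Fluorescence read after 20 min at RT, 525/598 nm.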
# TbPYK inhibitor = blocks Trypanosoma brucei pyruvate kinase | Q57TT1 | Potency, µM (highest dose often 76.8 µM), inactives show at the top dose activity, negative = inhibition, usual class: inhibitors | AID 624173 | TbPYK enzyme, Kinase-Glo Plus ATP luminescence, 45 min | 0.12% of 410,000 active; note: potency is the fitted concentration of half-maximal effect; % is set by controls: 0 for no effect and ±100 for the full control effect; nearly all actives have a fitted effect of over 50% in size
#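 Readout: single end-point luminescence (Kinase-Glo Plus, 10 min). Reaction conditions were TbPYK/substrate plus 130 uM ADP, 45 min at RT, pH 7.2 TEA buffer. No-enzyme wells served as controls, and data were normalized before concentration-response fitting.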
# Cycloheximide cs = counter-screen for Shiga toxin inhibitors: cycloheximide protein synthesis inhibition; 12% of 300,000 active; max response, %; cell reporter, cycloheximide protein synthesis inhibition counterscreen; in the data active = max response mostly above about 13%, no sharp cut-off; inactive = mostly below about 14%; note: read at 38.3 µM for the half of the compounds with a filed dose; 0% is about no effect
# Shiga inhibitor = blocks Shiga toxin action in Vero cells | Vero cells, Shiga toxin protein synthesis inhibition reporter | inhibition, % at 38.7 µM | 9.2% of 290,000 active; in the data active = inhibition mostly above about 28%, no sharp cut-off; inactive = mostly below about 43%; note: 0% is about no effect
# LmPK inh = blocks Leishmania mexicana pyruvate kinase activity; Q27686; purified LmPK, Kinase-Glo ATP luminescence, 1 h; Potency, µM (top dose mostly 57.5 µM), inactives show top-dose activity change, negative = inhibition, hits mostly inhibitors; 0.37% of 290,000 active; note: potency is the fitted concentration of half-maximal effect; % is set by controls: 0 for no effect and ±100 for the full control effect
#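 0.1 nM LmPK, 0.5 mM PEP, 0.1 mM ADP; 50 mM imidazole pH 7.2, 7 mM MgCl2, 50 mM KCl; 1 h RT. Kinase-Glo luminescence readout, normalized to no-enzyme (full inhibition) and uninhibited wells.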
# An asterisk follows results filed as active; ? = inconclusive; . = no result given; + = active, no number; [ ] = dose if it differs, or a comment. The sample as a whole holds a higher share of hits than the screen did. Unless noted, calls come from the whole dose curve; as a rule, active = well fitted curve in the direction sought with a large enough effect; inconclusive = small, poorly fitted or top-dose-only effect, or another doubt; inactive = no such curve, though single readings can be large; an effect the other way counts as inactive or inconclusive.
SMILES,RE007 growth inh,FBPA Giardia inh,TbPYK inhibitor,Cycloheximide cs,Shiga inhibitor,LmPK inh
CC1=C(SCc2ccccc2)C(=O)c2ccccc2C1=O,?,.,-16%,.,.,.
O=C(N/N=C/c1ccc(OC(=O)c2ccco2)cc1)c1ccccn1,2%,-4%,-6%,27*,39*,-10%
CCOC(=O)CN(Cc1ccccc1)C(C(=O)NC1CCCCC1)c1ccccc1 (centres undefined),.,.,2%,.,.,.
c1ccc(-c2cc(-c3ccccc3)on2)cc1,-6%,1%,?,35*,67*,-20%
Nc1c(C(=O)N2CCOCC2)oc2ccccc12,-19%,.,1%,18*,15,1%
Nc1c(-c2ccccc2)cnn1-c1ccc(C(=O)O)cc1,8%,1%,0%,48*,88*,-3%
Cc1cccc(C(=O)OCC(=O)N2CCN(C(=O)c3ccco3)CC2)c1O,2%,.,6%,.,.,.
Cc1cccc(C)c1OCc1cc(C(=O)N2CCC(C3CCCCC3)C2)no1 (centres undefined),3%,.,3%,.,.,.
CC(=O)Oc1ccc(C(=O)Nc2cc(C)on2)cc1,15%,2%,1%,30*,88*,-11%
O=C(Nc1cc(Cl)ncn1)c1ccccc1,-13%,.,-4%,.,.,.
O=C1N/C(=C/c2ccsc2)C(=O)N1c1ccccc1,0%,2%,1%,26*,47*,2%
Cc1ccc(/C=N/N2CCN(c3ccccn3)CC2)o1,?,-1%,-5%,35*,75*,-20%
CC(NC(N)=O)C(=O)OCC(=O)c1ccc(-c2ccccc2)cc1 (centres undefined),-13%,5%,-5%,36*,43*,-4%
COc1ccc2cc(C(=O)C3CCCN(C(=O)C4=NN(C)C(=O)CC4)C3)ccc2c1 (centres undefined),3%,.,-2%,20*,3,-1%
CS/C(N)=C(C#N)/C(C#N)=C(\N)SC,.,-17%,.,6,17,.
COc1ccc(/C=C/C(=O)c2oc3ccc(F)cc3c2C)cc1,1%,-7%,-12%,7,-2,0%
CC1CN(c2nc3ccccc3nc2C(C#N)C(=O)NC2CCCCC2)CC(C)O1 (centres undefined),.,3%,.,19*,19,-1%
O=C1N=c2ccccc2=C1c1sc(Nc2ccc(O)cc2)nc1O,5%,?,1%,12,64*,-4%
Cc1ccc(SCC(=O)NCCc2ccccc2)cc1,0%,9%,0%,14*,18,2%
CC(=O)N1N=C(c2ccc(Cl)cc2)OC1c1ccc(C(C)C)cc1 (centres undefined),-1%,0%,5%,30*,110*,0%
COc1ccc(C2=Nn3c(nnc3-c3ccc(OC)c(OC)c3)SC2)cc1,.,5%,.,-1,-9,.
Cc1c(C)c2cc3c(c(C)c2oc1=O)OCN(CCc1ccc(F)cc1)C3,.,.,-1%,.,.,.
O=C(Nc1ccc(F)cc1)N1CCc2ccccc2C1,-8%,-18%,2%,51*,91*,-1%
CC(C(=O)Nc1cc(C(F)(F)F)ccc1Cl)n1nnc2sc3c(c2c1=O)CCCC3 (centres undefined),.,.,-5%,.,.,.
Cc1nn(C)c2c1c(C(F)(F)F)cc(=O)n2C(C)C(=O)NCCc1ccccc1 (centres undefined),.,.,-4%,.,.,.
SMILES,RE007 growth inh,FBPA Giardia inh,TbPYK inhibitor,Cycloheximide cs,Shiga inhibitor,LmPK inh
Nc1c(Cl)ncnc1N/N=C/c1cccnc1,-3%,-26%,0%,15*,14,-6%
COC(=O)c1ccc(COc2ccc(/C=N/N3CCN(C)CC3)cc2)cc1,25%,7%,2%,56*,155*,3%
O=C(Nc1ccc2c(c1)OCO2)c1cc(-c2ccc(Br)cc2)on1,.,.,2%,.,.,.
CC(C)Nc1nc(C#N)nc(Nc2ccccc2)n1,.,-3%,.,.,.,.
N/C(=N\OC(=O)c1ccc(Cl)c(Cl)c1)c1cccnc1,-4%,3%,6%,26*,41,-8%
Cc1ccc(C)c(N2CCN(C(=O)c3cnn(-c4ccccc4Cl)c3C3CCN(C(=O)OC(C)(C)C)CC3)CC2)c1,.,.,-2%,.,.,.
O=S(=O)(c1ccc2c(c1)OCCO2)N1CCN(c2nc3ccccc3s2)CC1,1%,6%,-2%,-4,-3,3%
Cc1cc(N/C=C/C(=O)c2cccc3ccccc23)no1,0%,5%,1%,11,27,3%
O=C(Nc1ccc2c(c1)OCCO2)c1ccco1,-2%,-1%,-4%,40*,112*,25µM*
O=C(CSc1ncccc1-c1nc2ccccc2[nH]1)NC1CC1,-3%,-2%,0%,10,15,-6%
Cc1nnc(N2CCC(C(=O)NCCc3ccccc3Cl)CC2)c2nn(-c3ccccc3)c(C)c12,.,.,1%,.,.,.
COc1ccc(CNC(=O)CCCN2C(=O)c3cccnc3Oc3ccc(Cl)cc32)cc1,.,.,-5%[15.4 µM],.,.,.
O=C1C(=Cc2ccc(Br)o2)C(=O)c2ccccc21,-20%,-1%,-12%,30*,-3,-25%
Cc1ccc(C(=O)Nc2nnc(Cc3ccccc3)s2)cc1,11%,1%,-2%,2,-3,1%
NC(=O)C1CCN(C(=O)CCSCc2ccccc2)CC1,9%,-6%,2%,24*,7,0%
CN(Cc1nccs1)C(=O)c1ccc2nc(Cc3ccccc3F)oc2c1,0%,.,-2%,-3,-13,-5%
Cc1nc(-c2ccccc2)nc(Cl)c1Cl,9%,4%,-1%,2,13,-14%
CC(=Nc1cccc(C)c1)c1sc2ccccc2c1O,-7%,4%,-2%,45*,109*,-6%
CCCN1CCc2cccc3c2C1Cc1ccc(O)c(O)c1-3 (centres undefined),.,13µM*,.,.,.,.
CN(C)S(=O)(=O)c1cccc(NC(=O)COC(=O)c2cc3ccccc3oc2=O)c1,8%,1%,6%,51*,134*,-5%
O=C(CSc1nc(-c2ccccc2)c2ccccc2n1)Nc1ccc(F)cc1,.,.,-3%,.,.,.
CCN(Cc1ccncc1)C(=O)c1cc(COc2ccc(F)cc2F)on1,1%,.,-4%,10,-1,4%
Cc1ccc(NC(=O)c2c([N+](=O)[O-])cnn2C)cc1C,-9%,8%,1%,5,.,-6%
COc1ccc(CNCc2ccc3c(c2)OCO3)cc1Br,-15%,?,14%,10,15,-2%
Cc1ccc(-c2csc(Nc3ccc(C(=O)O)cc3)[n+]2Cc2ccccc2)cc1,2%,14%,0%,5,19,2%
